Source: PubChem BioAssay (NCATS)
Records with an inconclusive call do not appear. The source made the active and inactive calls. The call rests on the fitted dose curve; in most records, active means well fitted curve in the direction sought with a large enough effect; inconclusive means small, poorly fitted or top-dose-only effect, or another doubt; inactive means no such curve, though single readings can be large; an effect the other way counts as inactive or inconclusive.

Key:
[1] = Cellular Toxicity (caspase-3) MRC-5 (AID 659);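 further: 0% = DMSO basal and 100% = 10 µM staurosporine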
How it was run: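 Concentration-dependent caspase 3/7 activation is measured in human normal lung fibroblasts (MRC-5) following 16-hour treatment. AC50 values come from standard Hill-equation modeling of luminescence normalized to DMSO and 10 uM staurosporine.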

[2] = Cellular Toxicity (caspase-3) Mesangial (AID 660);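 further: combined caspase 3 and 7 activity read by Caspase-Glo luminescence; cells exposed to compound for 16 h before the caspase read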
How it was run: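 Mesangial cells, 1000/well, 5 h settle at 37 °C; compound 16 h, 37 °C; Caspase-Glo 3/7 reagent 20 min RT; luminescence. Norm.: DMSO = 0%, tamoxifen 100 uM = 100%. AC50, Hill fit.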

[3] = Cellular Toxicity (caspase-3) SK-N-SH (AID 661);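 further: 0% = DMSO basal and 100% = 10 µM staurosporine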
How it was run: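 Human neuroblastoma SK-N-SH, 1500 cells/well, 5 hr pre-incubation, then compound 16 hr, 37 °C. Caspase-Glo 3/7 reagent, 1 hr RT, luminescence. Norm. to DMSO/10 uM staurosporine; Hill-fit AC50.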

[4] = Cellular Toxicity (caspase-3) H-4-II-E (AID 663); conditions: Potency: caspase-3 activation;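 further: cells exposed to compound for 16 hr before readout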
How it was run: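 Apoptosis induction is scored as increased luminescence from caspase 3/7 substrate cleavage in rat hepatoma H-4-II-E cells exposed to compound for 16 hr. Activity is scaled between DMSO and 100 uM tamoxifen.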

[5] = Cellular Toxicity (caspase-3) Hek293 (AID 664); conditions: HEK293 caspase-3 activation, DMSO = 0%, 100 µM tamoxifen = 100%; at 92.2 µM (top of the series);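 further: cells exposed to compound for 16 h at 37 °C before readout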
How it was run: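 Cells plated, 5 hr at 37 °C; compounds added; 16 hr at 37 °C; Caspase-Glo 3/7 reagent, 20 min RT; luminescence read. Activation expressed relative to DMSO and 100 uM tamoxifen, AC50 by Hill model.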

[6] = Cellular Toxicity (caspase-3) N2a (AID 665);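 further: compound exposure lasted 16 h at 37 °C before readout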
How it was run: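 N2a cells, 1500/well, 5 h settle at 37 °C; cpd 16 h, 37 °C; Caspase-Glo 3/7, 1 h RT; luminescence. Norm: DMSO = 0, 10 uM staurosporine = 100%. AC50, Hill fit.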

[7] = Cellular Toxicity (caspase-3) NIH 3T3 (AID 666);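 further: 0% = DMSO basal and 100% = 100 µM tamoxifen stimulation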
How it was run: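 Luminescence from aminoluciferin released by caspase-3/7 cleavage of a peptide substrate served as read-out. Mouse fibroblast NIH 3T3 cells were exposed to compounds over a concentration range for 16 hours, and AC50 values came from standard Hill modelling.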

[8] = Cellular Toxicity (caspase-3) Renal Proximal Tubule (AID 667); conditions: Potency: caspase-3 activation;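 further: cells exposed to compound for 16 hours at 37 °C before detection; 0% = DMSO basal and 100% = 10 µM staurosporine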
How it was run: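 Caspase-Glo 3/7 read-out, rat primary kidney proximal tubule cells. Compound exposure 16 h, 37 °C; detection after 1 h at RT. Activity scaled to DMSO and 10 uM staurosporine.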

[9] = molecular target: Cytochrome P450 2C9 (Homo sapiens) (UniProt P11712); test: qHTS Assay for Inhibitors and Substrates of Cytochrome P450 2C9 (AID 883); further: on the % scale 0 is the no-effect control and ±100 the full control effect; nearly all actives have a fitted effect of over 60% in size
How it was run: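 Luminescent read-out of deoxyluciferin hydroxylation, normalized to 57uM sulphaphenazole (AC100). Reaction: 10nM enzyme, 100uM Luciferin-H (equal to KM), 25mM KPO4, 10 min compound preincubation, then 60 min with NADPH regeneration, both at 37C.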

[10] = molecular target: Cytochrome P450 3A4 (Homo sapiens) (UniProt P08684); test: qHTS Assay for Activators of Cytochrome P450 3A4 (AID 885); further: nearly all actives have a fitted effect of over 65% in size
How it was run: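 Human CYP3A4 (20 nM) with Luciferin-PPXE at 25 uM (its KM) in 200 mM KPO4; 10 min compound preincubation, then NADPH regeneration and 60 min reaction at RT. Luciferin read by luminescence; normalized to 57 uM ketoconazole full inhibition.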

[11] = molecular target: Cytochrome P450 2D6 (Homo sapiens) (UniProt P10635); test: qHTS Assay for Inhibitors and Substrates of Cytochrome P450 2D6 (AID 891);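 further: luciferin methyl ether substrate demethylated by CYP2D6 with NADPH regeneration; on the % scale 0 is the no-effect control and ±100 the full control effect; nearly all actives have a fitted effect of over 60% in size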
How it was run: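 Human CYP2D6 (5 nM) with 30 uM Luciferin-ME EGE (at Km) in 100 mM KPO4, compound preincubated 10 min, then NADPH regeneration system for 60 min at room temperature. Luciferin read by luminescence; normalized to 1.43 uM quinidine.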

[12] = molecular target: Cytochrome P450 2C19 (Homo sapiens) (UniProt P33261); test: qHTS Assay for Inhibitors and Substrates of Cytochrome P450 2C19 (AID 899); further: on the % scale 0 is the no-effect control and ±100 the full control effect; nearly all actives have a fitted effect of over 60% in size
How it was run: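 Luminescence readout of luciferin formed from 10uM Luciferin-H EGE (KM level) by 5 nM CYP2C19 in 50mM KPO4. 60 min NADPH-driven reaction at 37C after 10 min compound preincubation; data scaled to 57uM ketoconazole inhibition.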

[13] = Cell Viability - LYMP2-001 (AID 921);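 further: 0% = DMSO only and full inhibition = tetraoctylammonium bromide control wells; nearly all actives have a fitted effect of over 70% in size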
How it was run: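 A lymphoblastoid cell line of human origin was treated with library compounds across a concentration series for 24 hours, and viable cell number was estimated from ATP-driven luciferase light output. Hill modeling gave AC50.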

[14] = MultiTox-Fluor Cytotoxicity Assay - LYMP1-001 - Dead Cells (AID 946);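 further: 0% = DMSO and 100% = tetraoctylammonium bromide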
How it was run: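 LYMP1-001 lymphoblastoid cells (2500/well) treated 16 h at 37 C. Dead-cell protease cleavage of bis-AAF-R110 read at Ex/Em 485/520. Normalized to DMSO and 15 uM tetraoctylammonium bromide; AC50 from Hill fits.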

[15] = MultiTox-Fluor Cytotoxicity Assay - LYMP1-001 - Live Cells (AID 947);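 further: 0% = DMSO only and full inhibition = tetraoctylammonium bromide control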
[16] = Cell Viability - LYMP1-002 - Assay at 16 hr (AID 948);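 further: 0% = DMSO alone and full effect = 92 µM tetraoctylammonium bromide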
How it was run: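 In this qHTS, lymphoblastoid LYMP1-002 cells (human) receive compounds for 16 hr at 37 C. Viability is taken from CellTiter-Glo ATP luminescence, and AC50 derives from standard Hill fits.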

[17] = MultiTox-Fluor Cytotoxicity Assay - LYMP1-002 - Live Cells (AID 955); further: on the % scale 0 is the no-effect control and ±100 the full control effect
How it was run: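 Read-out is live-cell protease activity (cell-permeant GF-AFC substrate, fluorescence Ex/Em=405/510), where a decrease indicates acute toxicity. Human lymphoblastoid cells were treated 16 hours at 37 C in a concentration series, and AC50 values came from standard Hill modelling.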

[18] = MultiTox-Fluor Cytotoxicity Assay - LYMP1-003 - Dead Cells (AID 961);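 further: 0% = DMSO and 100% = tetraoctylammonium bromide; nearly all actives have a fitted effect of over 70% in size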
How it was run: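 LYMP1-003 human lymphoblastoid cells (2500/well) exposed to compound 16 h at 37 C in complete medium; dead-cell protease read with bis-AAF-R110 fluorescence (Ex/Em 485/520) after 60 min at room temperature. Normalized to DMSO and 15 uM tetraoctylammonium bromide; AC50 from Hill fit.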

[19] = MultiTox-Fluor Cytotoxicity Assay - LYMP1-003 - Live Cells (AID 962);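 further: 0% = DMSO only and full loss = 92 µM tetraoctylammonium bromide; cytotoxic hits lower the live-cell protease signal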
How it was run: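 qHTS, 1536-well; 2500 cells/well LYMP1-003; 5 hr 37 C settle; cpd 16 hr 37 C; MultiTox-Fluor reagent 60 min RT; live-cell protease fluor. 405/510; Hill-fit AC50; tetraoctylammonium bromide pos. ctrl.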

[20] = Cell Viability - LYMP1-003 - Assay at 24 hr (AID 963);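 further: plate controls were DMSO only for no effect and tetraoctylammonium bromide positive control for full effect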
How it was run: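 Cells seeded at 2500/well, 5 hr at 37 C; compounds added; 24 hr at 37 C; CellTiter-Glo added, 30 min room temperature; luminescence read. Decrease in ATP taken as cytotoxicity, AC50 from Hill modelling.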

[21] = Cell Viability - LYMP1-003 - Assay at 40 hr (AID 964); further: on the % scale 0 is the no-effect control and ±100 the full control effect; nearly all actives have a fitted effect of over 60% in size
How it was run: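 Cells were seeded at 2500 per well and incubated 5 hr at 37 C. Compounds were added across a concentration series and left 40 hr at 37 C. CellTiter-Glo was added for 30 min at room temperature before luminescence reading.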

[22] = Cell Viability - LYMP2-004 (AID 966);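 further: plate controls were DMSO only for no effect and tetraoctylammonium bromide control for full effect; nearly all actives have a fitted effect of over 65% in size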
How it was run: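 Cells seeded 2500/well, rested 5 hr at 37 C, dosed across a concentration series, incubated 24 hr at 37 C, then CellTiter-Glo added for 30 min at room temperature and luminescence read. Hill fitting gave AC50.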

[23] = Cell Viability - LYMP2-005 (AID 967);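 further: plate controls were DMSO only for no effect and 92 µM tetraoctylammonium bromide control for full effect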
How it was run: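 Luciferase-based ATP quantitation served as the viability measure in human lymphoblastoid LYMP2-005 cells exposed to test compounds for 24 h at 37 C in complete culture medium. Potency (AC50) was obtained by fitting concentration-response curves with the Hill equation.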

[24] = Cell Viability - LYMP2-009 (AID 968);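 further: 0% = DMSO alone and the full-kill end = tetraoctylammonium bromide at 92 µM; nearly all actives have a fitted effect of over 55% in size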
[25] = Cell Viability - LYMP2-011 (AID 969)
How it was run: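 2500 cells/well, 5 hr 37 C; compound added, 24 hr 37 C; CellTiter-Glo 30 min RT; luminescence. qHTS concentration-response, Hill-equation AC50. Tetraoctylammonium bromide positive control.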

[26] = Cell Viability - LYMP2-013 (AID 970);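 further: 0% = DMSO only and full inhibition = tetraoctylammonium bromide control; nearly all actives have a fitted effect of over 55% in size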
How it was run: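 qHTS; 2500 lymphoblastoid cells/well; 5 hr 37 C settle; cpd 24 hr 37 C; CellTiter-Glo, 30 min RT; luminescence. AC50 = Hill fit.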

Sequence of Cytochrome P450 2C9 (Homo sapiens) (P11712 whole entry, looked up): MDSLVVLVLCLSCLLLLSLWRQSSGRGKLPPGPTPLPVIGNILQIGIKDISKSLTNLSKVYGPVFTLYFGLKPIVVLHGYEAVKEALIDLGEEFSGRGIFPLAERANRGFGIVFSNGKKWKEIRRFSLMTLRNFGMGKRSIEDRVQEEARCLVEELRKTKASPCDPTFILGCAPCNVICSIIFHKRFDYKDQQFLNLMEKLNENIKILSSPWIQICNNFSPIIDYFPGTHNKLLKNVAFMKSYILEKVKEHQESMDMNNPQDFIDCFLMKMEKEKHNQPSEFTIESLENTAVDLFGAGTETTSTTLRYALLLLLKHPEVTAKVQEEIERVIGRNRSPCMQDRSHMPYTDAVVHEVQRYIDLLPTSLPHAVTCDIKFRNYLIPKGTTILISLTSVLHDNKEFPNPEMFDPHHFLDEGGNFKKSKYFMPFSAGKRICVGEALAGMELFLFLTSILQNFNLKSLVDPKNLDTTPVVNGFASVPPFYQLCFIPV
Sequence of Cytochrome P450 2C19 (Homo sapiens) (P33261 whole entry, looked up): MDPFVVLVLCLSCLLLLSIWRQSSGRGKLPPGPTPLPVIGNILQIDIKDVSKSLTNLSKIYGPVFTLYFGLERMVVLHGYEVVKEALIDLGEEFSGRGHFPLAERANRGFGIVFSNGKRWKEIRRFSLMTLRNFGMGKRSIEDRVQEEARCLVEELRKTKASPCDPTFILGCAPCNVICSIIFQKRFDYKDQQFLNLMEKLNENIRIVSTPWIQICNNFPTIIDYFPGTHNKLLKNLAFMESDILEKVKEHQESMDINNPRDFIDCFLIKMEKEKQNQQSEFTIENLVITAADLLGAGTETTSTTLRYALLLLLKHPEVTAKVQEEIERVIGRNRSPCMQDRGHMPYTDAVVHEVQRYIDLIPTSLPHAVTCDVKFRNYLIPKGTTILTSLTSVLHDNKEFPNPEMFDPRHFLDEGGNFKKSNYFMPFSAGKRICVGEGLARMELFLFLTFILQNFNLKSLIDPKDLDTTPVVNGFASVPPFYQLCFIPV
Sequence of Cytochrome P450 3A4 (Homo sapiens) (P08684 whole entry, looked up): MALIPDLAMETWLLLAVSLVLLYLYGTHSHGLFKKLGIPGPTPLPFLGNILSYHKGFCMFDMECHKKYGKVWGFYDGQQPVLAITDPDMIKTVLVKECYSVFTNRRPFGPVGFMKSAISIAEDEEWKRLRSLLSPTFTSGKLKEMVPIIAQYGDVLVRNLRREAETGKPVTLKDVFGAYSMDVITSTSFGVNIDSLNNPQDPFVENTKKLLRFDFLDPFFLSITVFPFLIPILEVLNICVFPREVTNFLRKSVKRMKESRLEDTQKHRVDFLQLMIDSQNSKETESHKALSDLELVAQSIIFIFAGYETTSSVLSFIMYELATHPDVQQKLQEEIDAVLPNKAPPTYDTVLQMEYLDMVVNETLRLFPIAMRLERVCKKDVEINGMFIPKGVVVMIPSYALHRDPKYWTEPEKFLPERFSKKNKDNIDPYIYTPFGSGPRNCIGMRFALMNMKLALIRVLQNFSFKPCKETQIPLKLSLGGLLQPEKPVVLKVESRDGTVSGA
Sequence of Cytochrome P450 2D6 (Homo sapiens) (P10635 whole entry, looked up): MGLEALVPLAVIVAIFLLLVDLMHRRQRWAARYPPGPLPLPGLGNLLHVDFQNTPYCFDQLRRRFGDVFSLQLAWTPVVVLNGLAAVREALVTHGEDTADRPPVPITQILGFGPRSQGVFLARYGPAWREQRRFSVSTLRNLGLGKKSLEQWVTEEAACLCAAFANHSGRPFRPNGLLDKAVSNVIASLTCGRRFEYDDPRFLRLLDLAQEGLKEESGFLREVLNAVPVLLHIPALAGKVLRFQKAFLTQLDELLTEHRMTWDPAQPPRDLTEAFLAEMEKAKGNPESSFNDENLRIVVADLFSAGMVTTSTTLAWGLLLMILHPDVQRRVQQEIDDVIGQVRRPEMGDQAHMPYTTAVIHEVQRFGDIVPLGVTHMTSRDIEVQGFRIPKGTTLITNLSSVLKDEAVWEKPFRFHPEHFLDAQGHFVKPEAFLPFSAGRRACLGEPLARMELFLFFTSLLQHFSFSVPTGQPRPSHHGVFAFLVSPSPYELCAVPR

CC(CCC(=O)O)(c1ccc(O)cc1)c1ccc(O)cc1
inactive: outcome [1] | outcome [2] | outcome [3] | Potency [4] | caspase-3 activation [5] 1.18% | outcome [6] | outcome [7] | Potency [8] | Potency [9] | Potency [10] | Potency [11] | Potency [12] | Potency [13] | Potency [14] | Potency [15] | Potency [16] | outcome [17] | Potency [18] | Potency [19] | Potency [20] | Potency [21] | Potency [22] | Potency [23] | Potency [24] | Potency [25] | Potency [26]
